Screening data deposited in PubChem BioAssay by several laboratories.
APOBEC3A inh: blocks human APOBEC3A ssDNA deamination; 330,000 tested, 0.41% active; AID 493011; recombinant A3A, FAM/TAMRA ssDNA deamination fluorescence; inhibition, % at 20 µM; P31941;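 active = at least 40% inhibition at 20 µM here, with at most 30% in a related deaminase screen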;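 note: plate controls were A3A with DMSO for no effect and wells lacking A3A enzyme for full effect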
Target sequence (P31941 whole entry, looked up): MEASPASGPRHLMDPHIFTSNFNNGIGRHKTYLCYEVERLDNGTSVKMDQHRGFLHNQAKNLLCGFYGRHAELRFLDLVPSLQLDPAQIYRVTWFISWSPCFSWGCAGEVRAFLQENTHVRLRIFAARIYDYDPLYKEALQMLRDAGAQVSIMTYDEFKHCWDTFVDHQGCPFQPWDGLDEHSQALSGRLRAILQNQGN
A1 inh: inhibitors of the anti-apoptotic protein A1, read as caspase activation; MEF A1-2A-BIM cells, Caspase-Glo 3/7 luminescence, 3 h; percent of clofoctol response, vehicle zero; caspase activation, % (no concentration beside the values); 330,000 tested, 0.066% active; AID 2462;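 active = over half of replicate activation scores above 10%, or exactly half above 10 with the replicate mean above 10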
beta cell repl: inducers of beta-cell replication in MIN6 cells. MIN6 cells proliferation, ATPlite luminescence, 48 h; cells starved in 0.2% serum; 100% = growth in 10% serum. proliferation, % at 10 µM. 330,000 tested, 0.29% active;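 active = compounds whose signal lies at least 3.5 SD above the mean of all wells on their plate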;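 note: 0% = DMSO-treated cells in low-serum medium and 100% = 10% serum control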
APOBEC3G inh: blocks human APOBEC3G single-stranded DNA deamination. Q9HC16. recombinant A3G, ssDNA deamination FAM/TAMRA fluorescence. inhibition, % at 20 µM. 330,000 tested, 0.28% active. AID 493012;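 active = inhibition of at least 40% at 20 µM, with no more than 30% in the related APOBEC3A deaminase screen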;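 note: plate controls were DMSO wells with A3G for no effect and wells lacking A3G enzyme for full effect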
Target sequence (Q9HC16 whole entry, looked up): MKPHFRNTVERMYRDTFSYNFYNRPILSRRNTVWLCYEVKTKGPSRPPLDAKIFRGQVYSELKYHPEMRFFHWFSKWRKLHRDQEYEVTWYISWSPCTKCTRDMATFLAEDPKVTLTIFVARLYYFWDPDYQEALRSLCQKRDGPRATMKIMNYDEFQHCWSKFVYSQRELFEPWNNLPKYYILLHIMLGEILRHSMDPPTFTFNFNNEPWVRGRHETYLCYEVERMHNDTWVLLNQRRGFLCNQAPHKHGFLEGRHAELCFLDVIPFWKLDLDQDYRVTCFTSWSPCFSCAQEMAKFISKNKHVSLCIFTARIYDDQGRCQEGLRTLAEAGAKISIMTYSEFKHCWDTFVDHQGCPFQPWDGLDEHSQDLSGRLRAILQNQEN
APOBEC3A confirm: APOBEC3A (human) deaminase inhibition, confirmed; shares compounds with APOBEC3A inh; recombinant A3A, ssDNA deaminase UDG fluorescence assay; inhibition, % at 20 µM; 1,400 tested, 63% active; AID 493151;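 active = inhibition reaching a set limit, 80% of the first screen's cutoff, at 20 µM in any replicate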;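 note: plate controls were DMSO wells with A3A for no effect and wells lacking A3A enzyme for full effect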
UDG A3A counter: counter-screen for APOBEC3A inhibitors: UDG. shares compounds with APOBEC3A inh. UDG counterscreen, FAM/TAMRA uracil oligo fluorescence. inhibition, % at 20 µM. 1,000 tested, under 10 active. AID 504714; call rule not given here
* = called active by the depositor. Hits are enriched below; roughly 1.1% of the tested compounds scored in any of these assays.

What do the screens show for `CC(=O)N1CCN(C2=NC(=O)/C(=C\c3cccs3)S2)CC1`?
APOBEC3A inh: -5; A1 inh: 0; beta cell repl: -1; APOBEC3G inh: -8

What do the screens show for `Cn1c(N)c(C(=O)COC(=O)c2ccccc2C(=O)c2ccc(Cl)cc2)c(=O)n(C)c1=O`?
APOBEC3A inh: 2; A1 inh: 0; beta cell repl: -1; APOBEC3G inh: -2

Results for C=CCNC(=O)C(=O)Nc1ccc2c(c1)N(S(=O)(=O)c1cccs1)CCC2 ?
APOBEC3A inh: -1; A1 inh: 0; beta cell repl: 6; APOBEC3G inh: -4

What do the screens show for `CC1(c2ccc(Cl)cc2)NC(=O)N(CC(=O)Nc2ccc(F)cc2)C1=O` (stereo not drawn)?
APOBEC3A inh: 2; A1 inh: -1; beta cell repl: 0; APOBEC3G inh: -10

Results for Cc1nn(C(C)C(=O)Nc2ccc(Cl)cn2)c(C)c1[N+](=O)[O-] (stereo not drawn) ?
APOBEC3A inh: 52*; A1 inh: 1; beta cell repl: -2; APOBEC3G inh: -1; APOBEC3A confirm: 9; UDG A3A counter: 0

Results for O=C(Nc1ccc(-c2nc3ccccc3o2)c(O)c1)c1cc(-n2cnnc2)ccc1Cl ?
APOBEC3A inh: 0; A1 inh: -1; beta cell repl: -2; APOBEC3G inh: -3

Results for COc1ccc2c(c1)c(=O)oc1cc(OCC(=O)N3CCC(C)CC3)ccc12 ?
APOBEC3A inh: 54*; A1 inh: 1; beta cell repl: -3; APOBEC3G inh: 28; APOBEC3A confirm: 49*; UDG A3A counter: -1

What do the screens show for `CC12CC(O)C3c4ccc(O)cc4CCC3C1CC/C2=N\O` (stereo not drawn)?
APOBEC3A inh: 51*; A1 inh: 2; beta cell repl: 3; APOBEC3G inh: -13; APOBEC3A confirm: 1; UDG A3A counter: 2

How did COc1ccc(O)c(-c2nc(N)nc(N)n2)c1 do in these assays?
APOBEC3A inh: -4; A1 inh: -4; beta cell repl: 2; APOBEC3G inh: -8

Results for CCN1C(=NCC2CC2)N[C@@H](c2cccc(C(F)(F)F)c2)C(C(=O)OC)=C1C ?
APOBEC3A inh: 56*; A1 inh: 0; beta cell repl: -6; APOBEC3G inh: 8; APOBEC3A confirm: 67*; UDG A3A counter: 3

How did O=C(CSc1ccc(-c2ccncc2)nn1)N1CCCCC1 do in these assays?
APOBEC3A inh: 102*; A1 inh: -2; beta cell repl: -2; APOBEC3G inh: -2; APOBEC3A confirm: 4; UDG A3A counter: 6

How did O=C1C=C(O)CC(c2ccco2)C1 (stereo not drawn) do in these assays?
APOBEC3A inh: 46*; A1 inh: 1; beta cell repl: -6; APOBEC3G inh: 13; APOBEC3A confirm: 53*; UDG A3A counter: -4

Results for C[C@H](CO)N1C[C@H](C)[C@@H](CN(C)Cc2ccc(Cl)c(Cl)c2)Oc2c(NC(=O)Cc3ccccc3)cccc2C1=O ?
APOBEC3A inh: -2; A1 inh: -1; beta cell repl: -6; APOBEC3G inh: -7

How did O=C(Cn1nnc2ccccc21)OCC(=O)c1ccc(Cl)c(Cl)c1 do in these assays?
APOBEC3A inh: 41*; A1 inh: 0; beta cell repl: -3; APOBEC3G inh: 0; APOBEC3A confirm: 1

Results for CN(C)CCn1c2c(c(SCC(=O)Nc3ccccc3)nc1=O)CCCC2 ?
APOBEC3A inh: -2; A1 inh: 0; beta cell repl: 0; APOBEC3G inh: -5

Results for O=C1C=C(O)c2c(O)cccc2C1=O ?
APOBEC3A inh: 6; A1 inh: 0; beta cell repl: -6; APOBEC3G inh: 13

How did Cc1c(NC(=O)COC(=O)CSc2ccc(C(N)=O)cc2[N+](=O)[O-])c(=O)n(-c2ccccc2)n1C do in these assays?
APOBEC3A inh: -4; A1 inh: 1; beta cell repl: -2; APOBEC3G inh: 0

How did CCOC(=O)/C(Sc1nc(-c2ccccc2)cc(-c2ccccc2)c1C#N)=C(\C)O do in these assays?
APOBEC3A inh: -5; A1 inh: -1; beta cell repl: -7; APOBEC3G inh: -8

How did CC(=O)Oc1ccc(/C=N/NC(=O)C2CCCN2S(=O)(=O)c2ccc(Cl)cc2)cc1 (stereo not drawn) do in these assays?
APOBEC3A inh: 61*; A1 inh: 0; beta cell repl: 0; APOBEC3G inh: 16; APOBEC3A confirm: 71*; UDG A3A counter: -4

Results for CNC(=O)C1CC(=O)N(c2ccc(OCC(=O)Nc3ccc(OC)cc3)cc2)C1 (stereo not drawn) ?
APOBEC3A inh: 2; A1 inh: 1; beta cell repl: -1; APOBEC3G inh: -4

Results for Cc1ccc(NC(=O)c2ccc(CSc3nccc(C)n3)cc2)cc1 ?
APOBEC3A inh: -1; A1 inh: -2; beta cell repl: -4; APOBEC3G inh: -2

How did Cc1c(NC(=O)c2ncn[nH]2)cccc1-c1nc2ccccc2s1 do in these assays?
APOBEC3A inh: 75*; A1 inh: 0; beta cell repl: -4; APOBEC3G inh: 25; APOBEC3A confirm: 72*; UDG A3A counter: 3

What do the screens show for `COC(=O)c1c(Sc2ccccc2)c2ccccc2n1C`?
APOBEC3A inh: 58*; A1 inh: 1; beta cell repl: -1; APOBEC3G inh: 11; APOBEC3A confirm: 82*; UDG A3A counter: 2

Results for CCCCCCn1c(SCC(C)C)nc2c1c(=O)[nH]c(=O)n2C ?
APOBEC3A inh: 2; A1 inh: -1; beta cell repl: -3; APOBEC3G inh: 9

How did Cc1ccc(C)c(N2N=C(C(=O)Nc3cccnc3)CCC2=O)c1 do in these assays?
APOBEC3A inh: 6; A1 inh: 1; beta cell repl: 3; APOBEC3G inh: 0

How did Cc1ccccc1NC(=O)CSc1ccsc1[N+](=O)[O-] do in these assays?
APOBEC3A inh: 48*; A1 inh: 0; beta cell repl: 0; APOBEC3G inh: 19; APOBEC3A confirm: 42*

How did C[n+]1cnn2c1SCC1(COC1)C2 do in these assays?
APOBEC3A inh: 45*; A1 inh: 0; beta cell repl: 2; APOBEC3G inh: 26; APOBEC3A confirm: 85*; UDG A3A counter: -1

How did CCC(Sc1nnnn1C)C(=O)Nc1ccc(C(C)=O)cc1 (stereo not drawn) do in these assays?
APOBEC3A inh: 40*; A1 inh: 0; beta cell repl: -3; APOBEC3G inh: 18; APOBEC3A confirm: 29

How did CCCC1=[N+](CC)CCn2c(C)ccc21 do in these assays?
APOBEC3A inh: 60*; A1 inh: 0; beta cell repl: -4; APOBEC3G inh: 20; APOBEC3A confirm: 76*; UDG A3A counter: 0

Results for C=CCC1(CC=C)CCCN1C(=O)c1cc(COc2cncc(Cl)c2)on1 ?
APOBEC3A inh: 53*; A1 inh: 0; beta cell repl: -7; APOBEC3G inh: -2; APOBEC3A confirm: -10; UDG A3A counter: 4
